This is a sample that favours compounds with a hit; in the whole collection about 8.7% have one here.
HP1b chromo inh: inhibitors of HP1-beta chromodomain binding to methylated histone tails. 390,000 tested, 0.56% active. AID 540317. P83916. AlphaScreen HP1-beta / biotin-H3K9me3 peptide binding. Potency, µM (titrated, usually from 114 µM), hits mostly inhibitors; also: nearly all actives have a fitted effect of over 70% in size
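Compound inhibition of the preformed complex between 50 nM HP1-beta and 50 nM biotinylated H3K9me3 peptide was read by AlphaScreen. Buffer was PBS pH 7.4 with 0.01% Tween-20. Incubations ran 30 min at room temperature, with 10 ug/mL donor/acceptor beads.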
BAZ2B inh: BAZ2B (human) inhibition; AlphaScreen BAZ2B-H3K14Ac peptide displacement; Potency, µM (highest dose often 114 µM), hits mostly inhibitors; 360,000 tested, 4.4% active; AID 504333; also: nearly all actives have a fitted effect of over 60% in size
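Protein-peptide AlphaScreen: BAZ2B 50 nM, b-H3K14Ac 50 nM, 1x PBS pH 7.4 + 0.01% Tween-20. Preincubation 30 min RT; cpd 30 min RT (top 110 uM); beads 20 min RT, light-protected.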
JMJD2A Tudor inh: blocks the human JMJD2A Tudor domain | Potency, µM (series often up to 114 µM), usual class: inhibitors | AlphaScreen JMJD2A-Tudor / H3K4me3 peptide binding | 390,000 tested, 4.4% active; also: nearly all actives have a fitted effect of over 50% in size
Sfp inh: blocks B. subtilis Sfp PPTase activity; Q9F4F7; Biochemical Sfp PPTase activity, qHTS; Potency, µM, most hits filed as inhibitors; AID 1490; 310,000 tested, 3.5% active;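 also: the enzyme is Sfp with the accession as filed and its product quenches rhodamine fluorescence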
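With Hepes-Na pH 7.6 buffer containing 10 mM MgCl2, Sfp (15 nM) modified BHQ-2-YbbR (12.5 uM) using rhodamine-CoA (5 uM). Two reads 30 minutes apart at 525/598 nm yielded each well's rate.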
12-LOX inh: blocks human arachidonate 12S-lipoxygenase; 580,000 tested, 1.1% active; Potency, µM (top dose mostly 108 µM), most hits filed as inhibitors; purified 12hLO, xylenol orange hydroperoxide absorbance; AID 1671190
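Purified human 12hLO (150 nM final) in 25 mM Hepes, 0.01% Triton X-100, pH 7.0 was preincubated 15 min at room temperature with compound. Then 40 uM arachidonic acid was added, 30 min. Hydroperoxide was read by Fe-XO absorbance ratio 573/405 nm.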
G9a block: blocks human histone lysine methyltransferase G9a; Q96KQ7; G9a H3K9 monomethylation, AlphaScreen, 2 h; Potency, µM (top dose mostly 102 µM), actives largely listed as inhibitors; 350,000 tested, 8.8% active; also: nearly all actives have a fitted effect of over 75% in size
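Readings reflect AlphaScreen signal from monomethyl-H3K9 antibody detection. HMT at 20 nM; substrate b-H3K9 500 nM; cofactor SAM 20 uM; 2 h RT reaction; compounds tested as titrations in qHTS with 15 min preincubation.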
Numbers stand for hits; 0 = inactive; ? = inconclusive; - = no result shown; [ ] = remark or other dose. Calls follow the shape of the dose curve; as a rule, active = well fitted curve in the direction sought with a large enough effect; inconclusive = small, poorly fitted or top-dose-only effect, or another doubt; inactive = no such curve, though single readings can be large; an effect the other way counts as inactive or inconclusive.

SMILES	HP1b chromo inh	BAZ2B inh	JMJD2A Tudor inh	Sfp inh	12-LOX inh	G9a block
COc1ccc2nc3n(c2c1)[C@@H](CNCC(C)(C)C)COC3	-	-	-	-	0	-
CCC(=O)N1CCC(n2c(C)cnc2-c2ccncc2)CC1	-	-	-	-	0	-
CC(C)N1CCCC2(CCN(C(=O)C3(Cn4ccnc4)CC3)C2)C1=O (stereo not drawn)	-	-	-	-	0	-
COc1ccccc1N1CCN(c2nc(N)c(C#N)c(CC#N)c2C#N)CC1	0	0	?	0	0	50µM
CC(C)NC(=O)NC(=O)C(C)Sc1nc2ccccc2[nH]1 (stereo not drawn)	-	-	-	-	0	-
COc1ccc(-c2ccnc3nc(C4CCC4)nn23)c(F)c1	-	-	-	-	0	-
Cn1nccc1C(=O)N[C@@H]1CN(Cc2ccccc2)C[C@H]1CO	-	-	-	-	0	-
O=C(Nc1ccccc1)Nc1cc(S(=O)(=O)N2CCOCC2)ccc1N1CCCC1	?	0	0	?	?	?
COC(=O)c1c(-c2ccc(C(C)(C)C)cc2)csc1NC(=O)C1C2CCC(O2)C1C(=O)O (stereo not drawn)	?	0	?	11.2µM	?	1.78µM
CCOc1ccc(Nc2nc(Cc3nnc(SCC(=O)NCC4CCCO4)n3C)cs2)cc1 (stereo not drawn)	0	?	?	28µM	0	0
Cn1c(=O)c2c(ncn2CCC(=O)Nc2cccc(Cl)c2)n(C)c1=O	-	-	-	-	0	-
CCC(=O)Nc1ccc(N2CCOCC2)c(S(=O)(=O)Nc2ccc(Cl)cc2)c1	?	0	79µM	-	?	?
COC(=O)[C@@]1(Cc2ccccc2)[C@H]2c3cc(C(=O)N4CCCC4)n(CCSCCO)c3C[C@H]2CN1C(=O)c1ccccc1	-	?	-	0	-	25µM
CCNC(=O)Nc1nc2ccccc2s1	0	0	0	0	0	0
CN1CCC2(CC1)N=C(c1ccc(F)cc1)C(=S)N2C(=O)c1ccccc1	?	0	?	50.1µM	?	22.4µM
O=C(c1cccc(F)c1)N(Cc1cccc2[nH]ccc12)C1CC1	-	-	-	-	0	-
CNC(CC(=O)c1ccc([N+](=O)[O-])cc1)C(Cl)(Cl)Cl (stereo not drawn)	16µM	?	?	10µM	-	4µM
N#C/C(=C\c1ccccc1OCc1ccc(C(=O)O)cc1)C(=O)Nc1ccc(O)cc1	?	0	0[11.4 µM]	0	0	50µM
N#CCCn1cc(C(=O)Nc2ccc(C(=O)O)cc2)c(-c2cccs2)n1	0	0	15.8µM	0	0	0
COC(=O)c1ccc(/C=N/NS(=O)(=O)c2cc(C)ccc2C)cc1	0	0	0	0	0	2.5µM
O=C(O)CC1(O)C(=O)N(Cc2ccccc2)c2ccccc21 (stereo not drawn)	0	0	0	0	0	-
CCN(CC)c1ccc(C(=O)NNC(=O)CCl)cc1	0	?	0	?	0	0
O=S(=O)(Nc1cc(F)ccc1F)c1ccc2[nH]c3c(c2c1)CCCC3	0	?	?	-	?	?
Cc1cccc(NC(=O)CS(=O)(=O)c2cn(CC(=O)N3CCOCC3)c3ccccc23)c1	0	-	0	0	0	?
COc1cc2ncnc(Nc3ccc(Cl)cc3F)c2cc1OC	-	-	-	0	20µM	-
SMILES	HP1b chromo inh	BAZ2B inh	JMJD2A Tudor inh	Sfp inh	12-LOX inh	G9a block
O=C(O)C1C2C=CC(CC2)C1C(=O)O (stereo not drawn)	79µM	50µM	0	40µM	0	45µM
O=C(Nc1nnc2n1CCS2)c1ccc(Br)o1	0	20µM	20µM	56.2µM	0	1.78µM
CN(C)C(=O)c1ccc(OC2CCN(C(=O)c3ccc(Br)cc3)CC2)nc1	-	-	-	-	0	-
Cc1ccc(N(C(C)C(=O)Nc2ccccc2C(=O)N2CCOCC2)S(C)(=O)=O)cc1C (stereo not drawn)	0	0	0	0	0	0[12.7 µM]
CCc1ccc(S(=O)(=O)N(C)CC2CCOCC2)cc1	-	-	-	-	0	-
COCC(=O)N1CCCN(c2cc(C3CC(O)C3)ncn2)CC1 (stereo not drawn)	-	-	-	-	0	-

Assay outcomes deposited in PubChem by National Center for Advancing Translational Sciences (NCATS).
